Among all 5,500 compounds or so, about 2,000 (36%) were called active. Inconclusive results (about 18%) are left out. Rule as the data show it: active = normalized growth mostly below about 0.91 (no sharp cut-off); inconclusive = no clear call, values can overlap the other calls; inactive = mostly above about 0.92. The list shows a part of the results.
Assay: chemical genetic growth profiling, strain panel (AID 1159580);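 also: tested at 20 µM; growth read once vehicle control cultures reached saturation at 30 °C; 1 = growth at the plate median or of vehicle wells; lower values mean less growth of the strain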
Conditions: growth OD

Measured: normalized growth

COc1cccc2c1cc([N+](=O)[O-])c1c(C(=O)O)cc3c(c12)OCO3
inactive: S. cerevisiae deletion strains, locus YJR066W, strain TOR1, stronger effect = lower value 0.912 | S. cerevisiae deletion strains, locus YJR075W, strain HOC1, stronger effect = lower value 1.04 | S. cerevisiae deletion strains, locus YKL009W, strain mrt4, stronger effect = lower value 0.967 | S. cerevisiae deletion strains, locus YKL068W, stronger effect = lower value 1.01 | S. cerevisiae deletion strains, locus YKL085W, strain MDH1 (second series), stronger effect = lower value 0.999 | S. cerevisiae deletion strains, locus YKL085W, strain MDH1, stronger effect = lower value 0.999 | S. cerevisiae deletion strains, locus YKL160W, strain elf1, stronger effect = lower value 1.01 | S. cerevisiae deletion strains, locus YKL190W, strain CNB1, stronger effect = lower value 1.02 | S. cerevisiae deletion strains, locus YKR001C, strain vps1, stronger effect = lower value 1.03 | S. cerevisiae deletion strains, locus YKR026C, strain gcn3, stronger effect = lower value 1.02 | S. cerevisiae deletion strains, locus YKR091W, strain srl3, stronger effect = lower value 1.02 | S. cerevisiae deletion strains, locus YLL001W, strain dnm1, stronger effect = lower value 1.01 | S. cerevisiae deletion strains, locus YLL026W, stronger effect = lower value 1.01 | S. cerevisiae deletion strains, locus YLL041C, strain sdh2, stronger effect = lower value 1.01 | S. cerevisiae deletion strains, locus YLR027C, strain aat2, stronger effect = lower value 1.02 | S. cerevisiae deletion strains, locus YLR039C, strain RIC1, stronger effect = lower value 1.06 | S. cerevisiae deletion strains, locus YLR058C, strain SHM2, stronger effect = lower value 1.01 | S. cerevisiae deletion strains, locus YLR102C, strain apc9, stronger effect = lower value 1.02 | S. cerevisiae deletion strains, locus YLR113W, strain HOG1, stronger effect = lower value 0.971 | S. cerevisiae deletion strains, locus YLR221C, strain rsa3, stronger effect = lower value 1.02 | S. cerevisiae deletion strains, locus YLR258W, strain gsy2, stronger effect = lower value 1.03 | S. cerevisiae deletion strains, locus YLR262C, strain YPT6 (second series), stronger effect = lower value 1 | S. cerevisiae deletion strains, locus YLR262C, strain YPT6, stronger effect = lower value 1.07 | S. cerevisiae deletion strains, locus YLR268W, strain sec22, stronger effect = lower value 1.06 | S. cerevisiae deletion strains, locus YLR320W, strain mms22, stronger effect = lower value 1.02 | S. cerevisiae deletion strains, locus YLR330W, strain CHS5, stronger effect = lower value 1.02 | S. cerevisiae deletion strains, locus YLR342W, strain FKS1 (second series), stronger effect = lower value 0.989 | S. cerevisiae deletion strains, locus YLR342W, strain FKS1, stronger effect = lower value 1.04 | S. cerevisiae deletion strains, locus YLR357W, strain rsc2, stronger effect = lower value 1.01 | S. cerevisiae deletion strains, locus YLR370C, strain arc18, stronger effect = lower value 1.03 | S. cerevisiae deletion strains, locus YLR371W, strain rom2, stronger effect = lower value 1.03 | S. cerevisiae deletion strains, locus YLR384C, strain iki3, stronger effect = lower value 1 | S. cerevisiae deletion strains, locus YLR418C, strain cdc73, stronger effect = lower value 1.01 | S. cerevisiae deletion strains, locus YML016C, strain PPZ1, stronger effect = lower value 1.01 | S. cerevisiae deletion strains, locus YML032C, strain rad52, stronger effect = lower value 0.99 | S. cerevisiae deletion strains, locus YML120C, strain ndi1, stronger effect = lower value 1.02 | S. cerevisiae deletion strains, locus YML124C, strain tub3, stronger effect = lower value 1.01 | S. cerevisiae deletion strains, locus YMR058W, strain fet3, stronger effect = lower value 1.02 | S. cerevisiae deletion strains, locus YMR078C, strain ctf18, stronger effect = lower value 1.02 | S. cerevisiae deletion strains, locus YMR125W, strain sto1, stronger effect = lower value 1.03 | S. cerevisiae deletion strains, locus YMR129W, stronger effect = lower value 1.02 | S. cerevisiae deletion strains, locus YMR205C, strain PFK2, stronger effect = lower value 1.05 | S. cerevisiae deletion strains, locus YMR223W, strain ubp8, stronger effect = lower value 1.01 | S. cerevisiae deletion strains, locus YMR231W, strain pep5, stronger effect = lower value 1.03 | S. cerevisiae deletion strains, locus YMR307W, strain GAS1, stronger effect = lower value 0.988 | S. cerevisiae deletion strains, locus YNL067W, strain RPL9B, stronger effect = lower value 1.04 | S. cerevisiae deletion strains, locus YNL071W, strain lat1, stronger effect = lower value 1.02 | S. cerevisiae deletion strains, locus YNL183C, strain NPR1, stronger effect = lower value 0.917 | S. cerevisiae deletion strains, locus YNL209W, strain ssb2, stronger effect = lower value 1.02 | S. cerevisiae deletion strains, locus YNL233W, strain BNI4, stronger effect = lower value 1.03 | S. cerevisiae deletion strains, locus YNL248C, strain rpa49, stronger effect = lower value 1.01 | S. cerevisiae deletion strains, locus YNL250W, strain rad50, stronger effect = lower value 1.01 | S. cerevisiae deletion strains, locus YNL271C, strain bni1, stronger effect = lower value 1.01 | S. cerevisiae deletion strains, locus YNL298W, strain CLA4, stronger effect = lower value 0.97 | S. cerevisiae deletion strains, locus YNL307C, strain MCK1, stronger effect = lower value 1.03 | S. cerevisiae deletion strains, locus YNL322C, strain KRE1 (second series), stronger effect = lower value 1.01 | S. cerevisiae deletion strains, locus YNL322C, strain KRE1, stronger effect = lower value 1 | S. cerevisiae deletion strains, locus YNR049C, strain mso1, stronger effect = lower value 1.02 | S. cerevisiae deletion strains, locus YNR052C, strain pop2, stronger effect = lower value 1 | S. cerevisiae deletion strains, locus YOL006C, strain TOP1, stronger effect = lower value 1.09 | S. cerevisiae deletion strains, locus YOL012C, strain htz1 1.07 | S. cerevisiae deletion strains, locus YOL147C, strain pex11, stronger effect = lower value 1.01 | S. cerevisiae deletion strains, locus YOR001W, strain rrp6, stronger effect = lower value 1.01 | S. cerevisiae deletion strains, locus YOR061W, strain CKA2, stronger effect = lower value 1.02 | S. cerevisiae deletion strains, locus YOR069W, strain VPS5, stronger effect = lower value 1.01 | S. cerevisiae deletion strains, locus YOR070C, strain gyp1, stronger effect = lower value 1.01 | S. cerevisiae deletion strains, locus YOR080W, strain dia2, stronger effect = lower value 1.02 | S. cerevisiae deletion strains, locus YOR083W, strain WHI5, stronger effect = lower value 1 | S. cerevisiae deletion strains, locus YOR106W, strain vam3, stronger effect = lower value 1.01 | S. cerevisiae deletion strains, locus YOR136W, strain idh2, stronger effect = lower value 1.02 | S. cerevisiae deletion strains, locus YOR144C, strain elg1, stronger effect = lower value 1.01 | S. cerevisiae deletion strains, locus YOR184W, strain ser1, stronger effect = lower value 1 | S. cerevisiae deletion strains, locus YOR231W, strain MKK1, stronger effect = lower value 0.928 | S. cerevisiae deletion strains, locus YOR265W, strain rbl2, stronger effect = lower value 1.01 | S. cerevisiae deletion strains, locus YOR270C, strain vph1, stronger effect = lower value 1.04 | S. cerevisiae deletion strains, locus YOR290C, strain snf2, stronger effect = lower value 0.995 | S. cerevisiae deletion strains, locus YOR316C, strain cot1, stronger effect = lower value 1.02 | S. cerevisiae deletion strains, locus YPL051W, strain arl3, stronger effect = lower value 1.01 | S. cerevisiae deletion strains, locus YPL055C, strain LGE1, stronger effect = lower value 1.04 | S. cerevisiae deletion strains, locus YPL078C, strain atp4, stronger effect = lower value 1.01 | S. cerevisiae deletion strains, locus YPL106C, strain sse1, stronger effect = lower value 1.03 | S. cerevisiae deletion strains, locus YPL240C, strain hsp82, stronger effect = lower value 1.01 | S. cerevisiae deletion strains, locus YPL241C, strain CIN2, stronger effect = lower value 1.01 | S. cerevisiae deletion strains, locus YPL256C, strain CLN2, stronger effect = lower value 0.926 | S. cerevisiae deletion strains, locus YPR119W, strain clb2, stronger effect = lower value 1.02 | S. cerevisiae deletion strains, locus YPR141C, strain kar3, stronger effect = lower value 1.02 | S. cerevisiae deletion strains, locus YPR163C, strain tif3, stronger effect = lower value 1.02 | S. cerevisiae deletion strains, locus YPR167C, strain met16, stronger effect = lower value 1.02 | S. cerevisiae deletion strains, strain wtn01, stronger effect = lower value 1.05 | S. cerevisiae strains, strain wild type, stronger effect = lower value 1.02
